DAX1 inh-1 – inhibitors of human orphan nuclear receptor DAX1 (NR0B1); P51843; HEK293 Gal4-DAX1 luciferase reporter, luminescence; inhibition, % at 6.75 µM; 340,000 tested, 0.99% active; AID 504766;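 active = inhibition above the mean over all tested compounds plus 3 SD, cut at about 4.2% in these data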;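 also: 0% = DAX1-transfected cells with DMSO and 100% = empty-vector control cells with DMSO; inhibition shows as a rise in luminescence from relieved DAX1 repression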
hcDAF-12 act – H. contortus DAF-12 activation, primary screen; HEK293 hcDAF-12 lit1-tk-luc reporter, luminescence; 0% DMSO, 100% Δ7-dafachronic acid; activation, % at 6.8 µM; 370,000 tested, 1.4% active; AID 652067;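 active = activation above the mean of all tested compounds plus 3 SD, cut at about 5.5% in these data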;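 also: 100% = response to 3 µM Δ7-dafachronic acid high control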
ssDAF12 agonist – activates DAF-12 receptor from parasite S. stercoralis; HEK293 ssDAF-12/GRIP1 lit1-tk-luc reporter, luminescence; % of 3 µM dafachronic acid response; activation, % at 6.8 µM; 370,000 tested, 1% active; AID 652126;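 active = activation above the mean over all tested compounds plus 3 SD, cut at about 0.9% in these data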;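 also: 0% = DMSO-only wells and 100% = 3 µM delta7-dafachronic acid wells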
AHR act – human AHR activation | P35869 | AHR-responsive luciferase reporter cells, luminescence | activation, % at 5 µM | 320,000 tested, 2.5% active; in the data active = activation above about 47%;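 also: 0% = vehicle wells and 100% = reference agonist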
Target sequence (P35869 whole entry, looked up): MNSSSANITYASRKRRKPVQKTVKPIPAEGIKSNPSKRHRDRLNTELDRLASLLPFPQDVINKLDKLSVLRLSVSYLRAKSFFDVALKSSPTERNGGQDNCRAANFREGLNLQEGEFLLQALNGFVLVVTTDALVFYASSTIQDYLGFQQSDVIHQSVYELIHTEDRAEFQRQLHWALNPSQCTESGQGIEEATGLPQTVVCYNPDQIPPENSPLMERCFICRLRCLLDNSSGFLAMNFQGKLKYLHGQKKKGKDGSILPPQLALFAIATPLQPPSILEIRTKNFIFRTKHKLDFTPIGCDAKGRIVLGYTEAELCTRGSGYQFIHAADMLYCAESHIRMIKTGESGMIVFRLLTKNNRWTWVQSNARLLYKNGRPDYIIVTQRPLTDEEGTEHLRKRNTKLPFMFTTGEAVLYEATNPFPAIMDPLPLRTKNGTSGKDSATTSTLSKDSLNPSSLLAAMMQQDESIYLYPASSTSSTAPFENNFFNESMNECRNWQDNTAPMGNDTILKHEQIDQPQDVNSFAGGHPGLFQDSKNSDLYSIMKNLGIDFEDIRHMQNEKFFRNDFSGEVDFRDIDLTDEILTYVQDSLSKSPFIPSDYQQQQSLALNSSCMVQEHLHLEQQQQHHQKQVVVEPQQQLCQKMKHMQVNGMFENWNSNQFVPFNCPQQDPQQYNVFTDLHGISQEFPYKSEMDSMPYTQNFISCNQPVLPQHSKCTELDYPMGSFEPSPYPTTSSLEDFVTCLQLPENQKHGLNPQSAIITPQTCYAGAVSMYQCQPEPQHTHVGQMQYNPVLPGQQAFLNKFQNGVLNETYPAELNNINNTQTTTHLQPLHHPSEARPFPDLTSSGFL
DAX1 inh-2 – DAX1 (NR0B1) inhibition, primary screen; 370,000 tested, 1.1% active; HEK293T StAR-luciferase reporter, SF-1/DAX-1 repression relief; inhibition, % at 6.8 µM;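 active = inhibition above the mean over all tested compounds plus 3 SD, cut at about 3.6% in these data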;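 also: 0% = DAX-1 cells with DMSO and 100% = cells lacking DAX-1 with DMSO; higher inhibition means more luminescence from relief of DAX-1 repression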
hgDAF12 agonist – hgDAF-12 agonism, primary luciferase screen; AID 687014; 370,000 tested, 1.8% active; HEK293 GAL4-hgDAF12 UAS-luciferase reporter, agonist luminescence; normalized to butyrate control; activation, % at 6.8 µM;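 active = activation above a cutoff set at the mean of all screened compounds plus 3 SD, cut at about 10% in these data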;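 also: 0% = DMSO wells and 100% = sodium butyrate wells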
* = called active by the depositor; . = no result given. Sampled rows, rich in hits. Any-hit rate of the full collection: about 5.7%.

SMILES	DAX1 inh-1	hcDAF-12 act	ssDAF12 agonist	AHR act	DAX1 inh-2	hgDAF12 agonist
Cc1cc(C)n2nc(C(=O)Nc3cccc(S(=O)(=O)N(C)c4ccccc4)c3)nc2n1	1.0	-2.5	-1.5	8.0	-0.6	-1.7
O=C(COC(=O)c1cccnc1)Nc1cccc2ccccc12	4.5*	-0.1	0.0	3.6	0.0	-0.1
COc1ccc(C(=O)Nc2nc(-c3cccs3)c(NC(C)=O)s2)cc1	-0.2	0.2	-1.6	20.3	-0.2	0.4
CN(C)S(=O)(=O)c1cccc(NC(=O)CCc2nc3cc(S(=O)(=O)N4CCOCC4)ccc3n2C)c1	-0.3	0.2	-0.6	1.6	-0.3	0.3
Cc1cc2nc(-c3ccccc3O)[nH]c2cc1C	2.2	5.8*	0.7	.	4.1*	11.7*
Cn1c(=O)n(CCOc2ccccc2Cl)c2ccccc21	0.7	2.1	-0.8	58.7*	1.9	1.9
Cc1occc1C(=O)NNC(=O)Nc1ccc(F)cc1F	-1.3	0.4	-1.1	0.6	-0.3	1.1
Cc1ccc(C)c(NC(=O)C(OC(=O)c2cnc(C)cn2)c2ccccc2)c1 (configuration not stated)	-0.6	1.1	-0.4	69.9*	2.2	1.2
Cc1ccc(/C=N/OC(=O)c2c(C)noc2-c2snnc2C)cc1	5.7*	0.0	-1.4	1.1	0.2	0.4
COc1cccc(-c2cnc3cccnn23)c1	.	-1.1	-1.0	.	2.0	11.5*
CC(=O)Nc1nnc(SCC(=O)NC2CCCC2)s1	0.3	-1.0	-0.6	1.2	0.4	0.1
Cc1ccc2c(CC(=O)NCCc3ccc(S(N)(=O)=O)cc3)coc2c1	-0.6	0.2	-2.1	0.0	-0.7	-4.6
O=C(Nc1nccs1)c1cc(Cl)nc2ccccc12	1.7	1.9	0.0	68.0*	0.2	2.1
CSc1nc2ccc(NC(=O)C3=NN(c4ccccc4)C(=O)CC3)cc2s1	-0.5	1.2	-0.7	12.5	-1.4	-3.4
COc1cc([N+](=O)[O-])ccc1NC(=O)CCCOc1cc(C)ccc1C	-0.6	0.7	-1.5	-1.6	1.1	1.6
O=C(Nc1ccc(NC(=O)C2CC2)cc1)c1ccco1	-0.1	2.2	0.3	1.0	1.4	10.9*
Cc1ccccc1C(=O)N1CCC2CC1c1cc(Cl)ccc12 (configuration not stated)	0.4	-1.5	-0.8	.	0.4	-0.8
CN(C)c1ccc(N=C/C=C2\N(C)c3ccccc3C2(C)C)cc1	2.2	0.9	-0.8	150.1*	-1.0	-2.1
Cc1cc(N2CCNC[C@H]2C)ccc1N1CCN(Cc2ccccc2)[C@H](C)C1	.	0.8	-0.7	.	-0.6	-2.9
Cc1ccc(-c2c(NC(=O)Nc3ccc(F)cc3)nc3ncccn23)cc1	.	1.1	-0.5	.	-1.8	4.1
Cc1nc2cc(NC(=O)c3ccc(Br)s3)ccc2s1	-2.0	1.5	-0.1	31.3	3.2	10.8*
Cn1ccsc1=NC(=O)c1ccc(S(C)(=O)=O)c([N+](=O)[O-])c1	0.8	-0.7	-0.9	61.8*	0.7	0.7
O=C(COc1ccc(Br)cc1)NC(=S)Nc1ccccc1N1CCOCC1	0.8	-0.3	-0.5	6.3	-0.8	0.8
CC(=O)c1c(-c2ccc(C)cc2)nc2c3ccccc3ccn12	-1.1	3.6	0.1	58.8*	0.5	-2.1
Cc1[nH][nH]c(=O)c1C(c1cc(Br)ccc1O)c1c(C)[nH][nH]c1=O	-0.2	-0.1	0.4	0.6	-0.3	1.2
SMILES	DAX1 inh-1	hcDAF-12 act	ssDAF12 agonist	AHR act	DAX1 inh-2	hgDAF12 agonist
O=C(CSc1nccc(=O)[nH]1)c1cc2ccccc2o1	2.3	2.9	1.3*	21.4	0.7	11.3*
CC(Sc1nnc(-c2ccco2)n1N)C(=O)NCC1CCCO1 (configuration not stated)	0.2	-1.1	-0.7	2.0	-0.6	1.2
O=C(O)c1ccc(-c2nc(-c3ccc(Cl)cc3)cs2)cc1	4.0	5.8*	-0.1	.	3.5	12.6*
COc1ccc2sc(NC(C)=O)nc2c1	2.3	1.9	-0.4	8.4	3.3	11.3*
Cc1cc(N)c(-n2cc3c(=O)n(C)c(=O)n(C)c3c2)cc1C	0.5	3.0	0.2	55.7*	1.1	4.6
Cc1ccc(C)c(Cn2c(C)nc3c(sc(=S)n3-c3ccccc3)c2=O)c1	0.2	1.1	-1.6	-0.5	0.8	-0.9
CC1(c2ccncc2)Nc2ccccc2-c2nc3ccccc3n21 (configuration not stated)	1.3	2.1	-0.8	31.6	0.6	11.7*
Oc1c(Br)cc(Br)cc1C=Nc1cccc2ncccc12	-1.2	1.9	-0.3	36.4	-0.5	-2.1
CCOC(=O)c1c(C)n(CCOc2ccccc2)c2ccc(O)cc12	-1.5	-1.2	-1.1	51.0*	0.1	-0.6
CC(C)(C)NCC(O)CON=C1c2ccccc2-c2ccccc21 (configuration not stated)	5.4*	-1.1	-1.8	4.3	0.6	-3.2
CC[C@@H](C)[C@@H]1CN([C@@H](C)CN2CCC[C@H]2CN2C(N)=NC[C@@H]2Cc2ccccc2)C(=N)N1CCc1ccc(Cl)c(Cl)c1	5.2*	.	.	-1.5	.	.
O=C(Cc1ccccc1[N+](=O)[O-])NCc1ccncc1	0.7	5.3	1.1*	18.4	0.4	-0.4
C=CCn1c(/N=C/c2ccc3c(c2)OCO3)nc2ccccc21	-0.4	-0.1	1.2*	14.5	0.0	0.3
CCCc1ccc(OCc2ccc(C(=O)Nc3cccc(C)n3)o2)c(OC)c1	-0.2	-0.1	-0.6	59.8*	-0.4	0.3
Cc1ccc(S(=O)(=O)N2C[C@H]3N(C(=O)OC(C)C)N(C(=O)OC(C)C)C[C@H](OC(=O)NCc4ccccc4F)[C@@]3(O)C2)cc1	-0.3	1.1	-1.2	.	0.6	-2.3
O=C(CNC(=O)N1CC(=O)Nc2ccccc21)NCc1ccc(F)cc1	1.5	-0.5	-1.1	.	1.9	4.8
NC(=O)NN=C(C1CC1)C1CC1	4.9*	-0.5	-0.8	.	-0.3	1.6
CCC(=O)N1CCN(C(C)=O)C1c1ccccc1 (configuration not stated)	0.2	-0.8	-1.4	-2.2	0.0	1.3
CCc1cc2ccc(OC)cc2nc1SCC(=O)NNC(C)=O	3.5	-1.5	-0.3	13.2	-0.1	-1.3
O=C(/C=C/c1ccccc1)Nc1ccc(C(=O)N2CCCCC2)cc1	-1.1	-1.2	-1.0	0.7	0.1	4.5
Nc1[nH]c(C(=O)c2ccccc2)c(-c2ccccn2)c1C(=O)c1c[nH]c2ccc(Br)cc12	.	0.0	-0.9	.	.	0.8
O=C(N/N=C/c1ccc(O)cc1)c1cc(C23CC4CC(CC(C4)C2)C3)[nH]n1	-1.2	-1.2	1.0*	0.1	0.7	0.6
S=c1[nH]nc(-c2ccn[nH]2)n1-c1ccccc1Cl	1.1	2.1	1.2*	1.8	-0.5	4.4

Compound activity deposited in PubChem by The Scripps Research Institute Molecular Screening Center.
